# ERG-DNA inh: qHTS for Small Molecule Inhibitors of the ERG Ets/DNA interaction; fluorescence polarization, His-ERG Ets domain / labelled DNA; AID 624246, 2012; Transcriptional regulator ERG (Homo sapiens), P11308; actives 0.028% (n = 370,000); Potency, µM (titrated, usually from 76.9 µM), for the others: at the highest dose FP activity, negative = inhibition, usual class: inhibitors; active = well fitted inhibition curve with a large enough effect in the polarisation, with a control signal flat; inconclusive = small, poorly fitted or top-dose-only effect, or effect the other way, or a change in a side signal; inactive = no such curve, though single readings can be large or run the other way; the % refers to the polarisation;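 note: polarization taken with two DNA probes labelled with fluorescein and Texas red; potency is the fitted concentration of half-maximal effect; % of control where 0% means no effect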
# Target sequence (P11308 whole entry, looked up, the tested form may be a part): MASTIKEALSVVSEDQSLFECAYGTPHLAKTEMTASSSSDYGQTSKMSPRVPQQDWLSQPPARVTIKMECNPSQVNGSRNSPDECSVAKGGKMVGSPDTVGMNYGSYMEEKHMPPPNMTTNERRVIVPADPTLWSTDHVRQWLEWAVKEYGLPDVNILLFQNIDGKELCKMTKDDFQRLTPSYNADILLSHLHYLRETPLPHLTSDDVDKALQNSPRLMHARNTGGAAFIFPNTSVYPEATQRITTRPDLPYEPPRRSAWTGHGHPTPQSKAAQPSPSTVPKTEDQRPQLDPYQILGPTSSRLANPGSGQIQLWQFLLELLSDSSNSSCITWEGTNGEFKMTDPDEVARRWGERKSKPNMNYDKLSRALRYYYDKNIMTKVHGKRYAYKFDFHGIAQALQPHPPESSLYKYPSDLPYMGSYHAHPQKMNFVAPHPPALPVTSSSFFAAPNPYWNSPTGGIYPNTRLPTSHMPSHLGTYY
#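 His-tagged ERG Ets domain (1 uM in the protein solution; 300mM KCl, 50mM Tris-HCl, 1mM EDTA, 1mM DTT, pH 7.5) received compound, then a probe mix of 5 nM fluorescein-DNA and 100nM Texas-615-DNA. Fluorescence polarization was read for both dyes.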
# D3 antag: qHTS of D3 Dopamine Receptor Antagonist: qHTS; max response, negative = inhibition, %; D(3) dopamine receptor (Homo sapiens), P35462; actives 2.5% (n = 360,000); D3R cells, DiscoveRx beta-arrestin luminescence, antagonist mode; active compounds read low; in the data active = max response below about -50%; inconclusive = no clear call, values can overlap the other calls; note: % is set by controls: 0 for no effect and ±100 for the full control effect
#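 Cells plated overnight at 1500 cells/well, then exposed to library compounds with dopamine controls for 90 minutes at 37 degrees C. DiscoveRx reagent added for 30–60 minutes at room temperature; luminescence read, quantitative HTS format.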
# D1 ag: Allosteric Agonists of the Human D1 Dopamine Receptor: qHTS; HEK293 T-REx D1 cells, calcium flux, agonist mode; D(1A) dopamine receptor (Homo sapiens), P21728; activation, % at 2 µM; actives 1% (n = 360,000); in the data active = activation above about 30%; note: 0% is about no effect
#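 Tetracycline-induced HEK293 TREx D1 cells, force-coupled to calcium signalling, were dye-loaded with a no-wash calcium kit. Compound was pin-added after a 10 s baseline. Fluorescence was read kinetically at 1 cycle/s for 180 s, with calcium rises flagged as agonism.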
# D1 potentiator: Potentiators of Human D1 Dopamine Receptor: qHTS; actives 0.036% (n = 360,000); HEK293 TREx D1 cells, calcium flux, dopamine EC20 potentiation; potentiation, % at 10 µM; in the data active = potentiation above about 30%; note: 0% is about no effect
# DRD3 agonist: qHTS of D3 Dopamine Receptor Agonist: qHTS; D(3) dopamine receptor (Homo sapiens), P35462; D3R DiscoveRx beta-arrestin cells, luminescence, 90 min; max activation, %; actives 0.58% (n = 410,000); AID 652048, 2013; in the data active = max activation above about 30%; note: 0% is about no effect
#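 Agonist-mode cell screen: cells plated at 1500/well and incubated overnight at 37 °C, then exposed to library compounds for 90 min at 37 °C. Detection reagent was added for 30–60 min at room temperature, and luminescence was read.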
# D1 antag: Antagonist of Human D 1 Dopamine Receptor: qHTS; activity change, negative = inhibition, % at 10 µM; actives 3.2% (n = 360,000); AID 504652, 2011; D(1A) dopamine receptor (Homo sapiens), P21728; HEK293 TREx D1 cells, calcium flux, dopamine EC80; active compounds read low; in the data active = activity change below about -30%; note: % is set by controls: 0 for no effect and ±100 for the full control effect
#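 Compound effects on dopamine-evoked calcium signalling were measured in tetracycline-induced HEK293 Trex D1 cells. Dopamine at EC80 followed a 180 s compound pre-read, and fluorescence was tracked kinetically for 180 s more.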
# Starred values were filed as active, the others as inactive; ? = inconclusive; . = no result shown. Most compounds without a hit are left out; they make up all but 6.1% or so of the library.
SMILES,ERG-DNA inh,D3 antag,D1 ag,D1 potentiator,DRD3 agonist,D1 antag
Cn1c(=O)cc2c3c(c(N4CCCCC4)ccc31)C(=O)c1ccccc1-2,?,8,2,3,7,3
Cn1c2ccccc2c(=O)c2c(=O)n(-c3ccccc3)c(C3CCCCC3)nc21,-3%,-22,1,19,-3,70
N/C(=N\S(=O)(=O)c1cc(C(F)(F)F)cc(C(F)(F)F)c1)c1ccccc1,2%,10,16,-1,5,-9
O=C(Nc1ccc(-c2nc3ccccc3s2)cc1)c1cc(-n2cnnc2)ccc1Cl,.,23,7,-13,16,-42*
O=C1NCCCC1C(=O)N/N=C/c1cccc([N+](=O)[O-])c1 (stereo not given),-8%,6,1,-1,3,-16
CCCS(=O)(=O)N1CCN(Cc2ccccc2C(F)(F)F)CC1,.,?,1,4,-5,7
COc1cccc(NC(=O)N2CCC(n3nnc4ccccc43)CC2)c1,-8%,6,20,-4,-7,-47*
CCOc1ccc(CCNC(=O)COC(=O)c2ccncc2)cc1OCC,12%,-16,.,.,-2,.
COc1ccccc1N1CCN(Cc2nc(-c3ccc(F)cc3)oc2C)CC1,15%,-115*,3,-4,-3,-3
COc1ccc(N2CC(C(=O)NCCc3ccc(Cl)cc3)CC2=O)c(OC)c1 (stereo not given),4%,0,-1,4,-3,7
COc1ccc(NC(=O)NNC(=O)CCc2ccc(O)c(O)c2)cc1OC,-4%,-3,4,0,51*,-1
CN(CC(=O)NCCN1CCN(c2ccccc2)CC1)S(=O)(=O)c1ccc2c(c1)CCC(=O)N2,-10%,-64*,1,-5,21,-20
O=S(=O)(N1CCCCC1)N1CCN(CC(O)COc2ccc3cc(Br)ccc3c2)CC1 (stereo not given),13%,-1,3,-3,-25,5
Nc1nonc1-n1nnc(C(=O)N/N=C/c2cc(Br)ccc2O)c1CNc1ccccc1,8%,10,7,-5,9,-10
CN(CC(=O)Nc1ccc(Cl)cc1)C(=O)CCc1ccccc1,-3%,-2,-4,-4,-8,10
O=S(=O)(N/N=C/c1cccc(OC2CSC2)c1)c1ccccc1,3%,-66*,2,-1,-10,3
O=C(COC(=O)CNC(=O)c1ccc(F)cc1)Nc1cccc(S(=O)(=O)N2CCCC2)c1,0%,3,1,0,4,3
COc1ccc2nc3oc(C(=O)N(C)c4ccc(Cl)cc4)cc3cc2c1,0%,.,-1,3,-8,-1
C[C@@H](CO)NC(=O)[C@H]1O[C@@H](n2ccc(=O)[nH]c2=O)[C@H](O)[C@@H]1O,.,9,.,.,8,.
N#C/C(=C/c1ccc(N2CCCCC2)o1)C(=O)Nc1ccc(Cl)cc1,-5%,16,420*,-18,2,-3
Oc1ccccc1N1CCN(c2ncnc3scc(-c4ccccc4)c23)CC1,-5%,106,1,7,39*,6
COc1cccc(OCC(O)CN2CCC(Cc3ccccc3)CC2)c1 (stereo not given),10%,-13,20,-6,-9,-31*
O=C(O)CSCCc1ccccn1,2%,11,0,-7,0,-82*
CCOC(=O)c1cnc2cc(-c3ccc(C)cc3)nn2c1-c1ccccc1,7%,41,3,-2,7,9
CN(C(=O)c1cccc(NC(=O)Cc2cccc([N+](=O)[O-])c2)c1)C1CCC1,12%,11,.,.,14,.
SMILES,ERG-DNA inh,D3 antag,D1 ag,D1 potentiator,DRD3 agonist,D1 antag
COc1cc(/C=C/c2ccc3cccc(O)c3n2)cc(OC)c1OC,4%,-64*,0,-3,-27,-10
CC1=CN(S(=O)(=O)c2ccc(C)cc2)C[C@@H]2[C@H]3CC[C@H](C3)[C@H]12,4%,-65*,.,.,-54,.
COC(=O)CN(c1ccccc1C)S(C)(=O)=O,-1%,15,1,-4,4,-38*
CCN(CC)c1ccc2cc(C=O)c(=O)oc2c1,-14%,-55*,187*,-4,-5,3
C#Cc1ccc([C@@H]2C=C(C(=O)N3CCOCC3)O[C@H](OCCCCO)C2)cc1,-6%,18,-3,2,14,14
CCOc1cc(C(=O)Nc2cc(OC)cc(OC)c2)ccc1OCC(=O)N1CCOCC1,-12%,-17,4,-6,2,-6
C=C1C(=O)[C@]23C[C@H]1CCC2[C@@]1(C)C(C[C@@H]3O)[C@](C)(C(=O)OC)CC[C@@H]1O (stereo not given in full),.,-67*,.,.,-12,.
COC(=O)C1=C(C)NC(C)=C(C(=O)OCCN(C)Cc2ccccc2)C1c1cccc([N+](=O)[O-])c1 (stereo not given),-1%,-51*,0,-5,-73,-35*
CCn1c(C)nnc1SCC(=O)Nc1cccc(Cl)c1,-5%,2,-4,0,1,-43*
Cc1ccc(-n2ncc3c(N4CCN(c5ccccc5)CC4)ncnc32)c(C)c1,4%,33,5,-4,36*,-24
Cc1ccc(C)c(NC(=O)CCCN2C(=O)COc3ccc(C)cc32)c1,2%,.,1,3,-9,15
Nc1nc(N)c2cc(Sc3ccc4ccccc4c3)ccc2n1,12%,26,33*,12,1,17
C=CCNc1ncnc2c1[nH]c1ccc(Cl)cc12,6%,1,35*,-2,3,.
CC(=O)NCCNc1nc2cc(-c3cc(F)ccc3C)sc2c(=O)n1C,.,14,.,.,3,.
CC1OC2(C)OC(=N)C1(C#N)C(C#N)(C#N)C2c1ccccc1 (stereo not given),-15%,-10,4,4,-5,-35*
Cc1cc(C)c2sc(N(CCCN(C)C)C(=O)CN3C(=O)c4ccccc4C3=O)nc2c1,4%,1,42*,-6,-15,-6
O=C(COc1ccc(Cl)cc1Cl)Nc1cccc(-c2ccc(N3CCOCC3)nn2)c1,-4%,-17,7,6,-13,-1
CCOc1ccc(NC(=O)CC2C(=O)N(c3cccc(C)c3)C(=O)N2Cc2cccnc2)cc1 (stereo not given),-7%,.,3,-2,1,1
COc1ccccc1C(=O)NC1CC2CCC(C1)N2Cc1ccccc1 (stereo not given),15%,-95*,0,-12,-17,-50*
N/C(=N\OC(=O)CSc1ccccc1)c1ccccn1,0%,5,3,5,1,3
COc1ccc(-c2c3c(nc4sc(C(=O)Nc5ccccc5F)c(N)c24)CC(C)(C)CC3=O)cc1,3%,.,17,1,1,-18
Cc1ccc2nc(N(CCCN(C)C)C(=O)CN3C(=O)c4ccccc4C3=O)sc2c1,-4%,?,44*,-15,-20,-20
Cc1ccccc1C(=O)Nc1ccnn1C1CCN(CC2CC=CCC2)CC1 (stereo not given),14%,?,4,-3,-34,-8
CCc1ccc2nc(N(CCCN(C)C)C(=O)c3ccc(S(=O)(=O)N4CCCc5ccccc54)cc3)sc2c1,8%,-22,4,8,-9,-2

# Screens: PubChem, National Center for Advancing Translational Sciences (NCATS)
